# Shiga toxin inh: inhibitors of Shiga toxin in Vero cells; actives 9.2% (n = 290,000); Vero cells, Shiga toxin protein synthesis inhibition reporter; inhibition, % at 38.7 µM; AID 2315; in the data active = inhibition mostly above about 28%, no sharp cut-off; inactive = mostly below about 43%; also: 0% is about no effect
# LmPK inh: inhibitors of Leishmania mexicana pyruvate kinase; AID 1721; Potency, µM (top dose mostly 57.5 µM), for inactives: at the top dose activity change, negative = inhibition, actives largely listed as inhibitors; purified LmPK, Kinase-Glo ATP luminescence, 1 h; actives 0.37% (n = 290,000); also: potency is read from the fitted curve at half-maximal effect; % is scaled to controls: 0 for no effect and ±100 for the full control effect
# Target sequence (Q27686 whole entry, looked up): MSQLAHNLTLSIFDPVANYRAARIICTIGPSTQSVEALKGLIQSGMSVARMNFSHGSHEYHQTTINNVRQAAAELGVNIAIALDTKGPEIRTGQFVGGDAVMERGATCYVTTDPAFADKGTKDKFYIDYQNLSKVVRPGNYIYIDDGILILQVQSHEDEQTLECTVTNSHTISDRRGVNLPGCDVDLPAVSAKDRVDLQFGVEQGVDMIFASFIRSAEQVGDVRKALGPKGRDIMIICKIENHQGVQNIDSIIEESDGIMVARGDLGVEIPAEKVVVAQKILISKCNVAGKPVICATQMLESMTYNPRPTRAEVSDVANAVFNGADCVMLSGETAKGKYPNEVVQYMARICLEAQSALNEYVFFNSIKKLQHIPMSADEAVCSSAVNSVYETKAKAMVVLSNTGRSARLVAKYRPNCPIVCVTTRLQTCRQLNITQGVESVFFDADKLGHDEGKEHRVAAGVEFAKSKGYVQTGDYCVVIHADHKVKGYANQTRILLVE
#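 qHTS format; LmPK 0.1 nM; substrates PEP 0.5 mM and ADP 0.1 mM. One-hour room-temperature incubation, then coupled luciferase luminescence; 0.5 nM enzyme wells mark activation.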
# Giardia FBPA inh: blocks Giardia fructose-bisphosphate aldolase activity | Potency, µM (series often up to 59.6 µM), without a hit: top-dose activity, negative = inhibition, actives largely listed as inhibitors | actives 0.71% (n = 290,000) | A8B2U2 | purified Giardia FBPA; also: potency is read from the fitted curve at half-maximal effect; % is scaled to controls: 0 for no effect and ±100 for the full control effect; nearly all actives have a fitted effect of over 55% in size
#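 40 nM FBPA preincubated 10 min at RT with compound (up to 57.5 uM final), then substrate plus GAPDH/TPI/NAD/arsenate coupling and diaphorase/resazurin added. Fluorescence read after 20 min at RT, 525/598 nm.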
# Cycloheximide cs: affects cycloheximide protein synthesis inhibition readout, counter-screen; cell reporter, cycloheximide protein synthesis inhibition counterscreen; AID 2314; max response, %; actives 12% (n = 300,000); in the data active = max response mostly above about 13%, no sharp cut-off; inactive = mostly below about 14%; also: read at 38.3 µM for the half of the compounds with a filed dose; 0% is about no effect
# NS1 inh: influenza NS1 inhibition; Potency, µM (doses to about 46.1 µM), for the others: top-dose activity, positive = more growth; actives 0.4% (n = 270,000); calls by dose curve; also: potency is read from the fitted curve at half-maximal effect; actives are rising curves; nearly all actives have a fitted effect of over 50% in size
#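 Growth recovery, yeast-based: influenza A NS1 expressed in S. cerevisiae causes slow growth, and suppressors are detected by OD600. The parent strain without NS1 is used as positive control.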
# Starred values were filed as active, the others as inactive; ? = inconclusive; nt = no result given; [ ] = dose if it differs, or a comment. Shown are actives, neighbours in structure and some others; about 14% of the full set was active somewhere. Unless noted, calls follow the shape of the dose curve; as a rule, active = well fitted curve in the direction sought with a large enough effect; inconclusive = small, poorly fitted or top-dose-only effect, or another doubt; inactive = no such curve, though single readings can be large; an effect the other way counts as inactive or inconclusive.
SMILES,Shiga toxin inh,LmPK inh,Giardia FBPA inh,Cycloheximide cs,NS1 inh
COC(=O)c1cc(NC(=O)Nc2ccccc2)ccc1Cl,92.3*,-0.9%,-0.1%,40.6*,-10.3%
CCC(=O)Nc1c2c(nn1-c1ccc(F)cc1)CS(=O)(=O)C2,-3.7,5.8%,-2.6%,-0.2,2.8%
O=C1c2ccc3c4c(ccc(c24)C(=O)N1c1cccc(O)c1)C(=O)N(c1cccc(O)c1)C3=O,3.1,7.9%,?,-3.8,4.1%
Cc1ccc(/C=C/C(=O)NC2CCS(=O)(=O)C2)cc1 (stereo not given),14.5,-5.2%,2.3%,19.7*,nt
CC(C)c1ccc(S(=O)(=O)N2CCN(C(=O)C3CCN(C(=O)c4ccc(F)cc4)CC3)CC2)cc1,4.4,-4.8%,nt,2.0,-6.4%
CNC(=O)c1nnsc1S(=O)c1ccc(Cl)cc1 (stereo not given),98.2*,-2.8%,-16.6%,55.3*,nt
Cc1ccc(Cl)cc1Nc1nc(-c2cccnc2)cs1,nt,3.2%,6.5%,17.2*,-85.1%
Cc1ccc(N(CC(=O)NC2CCCCC2)C(=O)CCC(=O)Nc2nccs2)cc1,7.1,8.9%,-0.4%,-3.2,28.7%
CC1(C)Cc2c(cnn2-c2ccc(F)cc2)C(NC(=O)C2=NNC(=O)CC2)C1 (stereo not given),39.4*,0.0%,-3.8%,28.5*,1.9%
CCOC(=O)c1cc(NC(=O)Nc2ccccc2OC)c(C)nc1C,-3.8,4.2%,4.3%,0.6,-11.0%
O=C(NCCN1CCOCC1)c1csc2c1CCCC2,8.8,3.3%,-3.2%,-0.3,-5.1%
CC1CCCC(NC(=S)Nc2ccc(SC(F)F)cc2)C1C (stereo not given),35.8,4.5%,-9.9%,25.1*,-3.4%
COc1ccc(OC)c2nc(-c3cccnc3)ccc12,47.5*,-6.1%,-14.7%,29.2*,-3.1%
Cc1ccc(S(=O)(=O)N(C)C)cc1NC(=S)NC1CCCC(C)C1C (stereo not given),-3.3,2.5%,-13.7%,-1.6,27.8%
Cc1nc(-c2cccc(NC(=O)C3CCCCC3)c2)cs1,35.7*,-4.5%,0.1%,9.1,-8.4%
O=C(Nc1ccccc1)OCc1cnc(Cl)s1,35.6,1.8%,-0.3%,11.9,-5.3%
Cc1cc2n(n1)C(c1sccc1C)Nc1ccccc1-2 (stereo not given),34.7,2.9%,-0.5%,2.6,-12.9%
CN(Cc1cccs1)C(=O)CNC(=O)c1ccco1,58.2,-9.1%,nt,22.3*,21.8%
CCc1ccc(/C=N/NC(=O)c2nnn(-c3nonc3N)c2C(C)C)cc1,17.8,-5.8%,nt,-1.8,15.9%
Cc1c(-c2ccccn2)c(=O)[nH]n1-c1ccc(F)cc1,58.3,-12.6%,-20.6%,27.8*,-4.1%
c1ccc2[nH]c(SCC3CCCCO3)nc2c1 (stereo not given),104.6*,-3.8%,-3.8%,34.2*,3.2%
Cc1cc(C)c2oc(-c3cccc(N)c3)nc2c1,105.8*,0.6%,-7.5%,52.4*,-52.4%
O=C(COc1ccc(S(=O)(=O)N2CCCCC2)cc1)NCc1ccncc1,-29.5,-6.4%,4.2%,-0.8,-6.3%
COc1ccc(-c2cc(C(=O)N/N=C/c3ccc4c(c3)OCO4)c3ccccc3n2)c(OC)c1,-11.5,6.3%,4.0%,1.4,3.2%
COc1ccc(OC)c(-c2csc(NC(=O)c3ccc(OCC4CCCO4)cc3)n2)c1 (stereo not given),40.4*,-0.9%,-5.1%,39.1*,6.8%
SMILES,Shiga toxin inh,LmPK inh,Giardia FBPA inh,Cycloheximide cs,NS1 inh
O=C(NCCc1ccccc1)c1cnc2ccccc2n1,105.6*,-0.4%,9.1%,32.1*,-9.0%
CCNC(=O)COC(=O)c1cc(C)n(-c2ccccc2)c1C,61.6*,2.3%,4.5%,40.9*,nt
COc1cccc(NC(=O)Nc2cc(C)on2)c1,nt,-5.2%,4.5%,22.6*,-29.1%
CCCn1c(C)nc2c(NCCN(C(C)C)C(C)C)nc(C)nc21,nt,nt,4.2%,nt,nt
CC(C)C[C@H](NC(=O)[C@H](Cc1ccccc1)NC(=O)CNC(=O)CNC(=O)[C@@H](N)Cc1ccc(O)cc1)C(=O)N[C@@H](CCCN=C(N)N)C(=O)N[C@@H](CCCN=C(N)N)C(=O)N[C@@H](CCC(N)=O)C(=O)N[C@@H](Cc1ccccc1)C(=O)N[C@@H](CCCCN)C(=O)N[C@H](C(=O)N[C@H](C(=O)N[C@H](C(=O)O)[C@@H](C)O)C(C)C)C(C)C,-3.7,nt,9.1%,-5.4,nt
CC(C)Oc1ccc(Cn2c(=O)sc3ccccc32)cc1,-28.1,4.8%,6.6%,-2.4,-12.6%
COc1ccc(Br)cc1CNC(=O)Cc1cccs1,5.6,-2.9%,18.1%,20.8*,-4.7%
Cc1ccc(Cl)cc1N(CC(=O)NC1CCCC1)C(=O)c1csnn1,-4.2,3.8%,8.2%,-2.4,-0.8%
C=CCNC(=O)/C=C/c1cccs1,10.9,-4.3%,1.8%,5.3,nt
O=C(Nc1nc2ccccc2s1)c1ccc(OCC2CCCO2)cc1 (stereo not given),81.9*,-11.8%,0.1%,18.2*,-3.2%
N#CCS(=O)(=O)c1ccccc1,2.8,1.7%,-2.5%,-1.8,41.8%
Cc1ccc2c(Cl)c(C(=O)Nc3cccnc3)sc2c1,126.4*,-1.3%,-2.7%,58.5*,-25.5%

# Assay outcomes (PubChem)
